Paper PMC4552634, “A New Set of Chemical Starting Points with Plasmodium falciparum Transmission-Blocking Potential for Antimalarial Drug Discovery” (PLoS ONE, 2015)
About 3,200 (25%) of roughly 13,000 compounds showed an effect of 50% or more. Some of the results follow.

Test system: P. falciparum stage V gametocytes
Set-up: BacTiter-Glo ATP luminescence viability of purified stage V gametocytes in 384-well plates, per cent inhibition versus DMSO
Conditions: 48 h, 5 µM; inhibitor

SMILES | % Inhibition [%]
OCCN1CCN(Cc2ccc(-c3cccc(-c4nc5ccc(F)cc5[nH]4)c3)cc2)CC1 [TCMDC-133032] | -6.536
O=C1Nc2cccc3c2C1(CCCN1CCC(c2c[nH]c4cc(C(F)(F)F)ccc24)CC1)CCC3 (stereo not drawn) [TCMDC-140464] | 106.4
OCC1CCN(Cc2ccc(-c3ccc(-c4nc5ccccc5[nH]4)cc3)cc2)CC1 [TCMDC-133927] | -51.35
COc1ccc2ncc(C#N)c(CCN3C4CCC3CC(NCc3ccc5c(n3)NC(=O)CS5)C4)c2c1 (stereo not drawn) [TCMDC-135180] | 37.34
OCCN1CCN(Cc2ccc(-c3ccc(-c4nc5ccc(C(F)(F)F)cc5[nH]4)s3)cc2)CC1 [TCMDC-133034] | 6.44
COc1cc2c(cc1C(F)(F)F)N(C(=O)Nc1cc(F)cc(-c3cccnn3)c1)CC2 [TCMDC-139045] | -0.3523
CC(C)CNCc1cccc(-c2cccc(CN(C(=O)Nc3ccccc3)C3CCN(Cc4ccccc4)CC3)c2)c1 [TCMDC-140584] | 53.9
Fc1ccc2nc(-c3cccc(-c4cccc(CN5CCN(c6ccncc6)CC5)c4)c3)[nH]c2c1 [TCMDC-132922] | 104.6
Cc1cc(F)ccc1Oc1nc(Nc2ccc(N3CCOCC3)c(F)c2)nc2c1S(=O)(=O)CCC2 [TCMDC-135096] | 20
O=C(Nc1ccc2c(c1)CCCN2S(=O)(=O)c1cccs1)c1cc([N+](=O)[O-])ccc1Cl [TCMDC-125153] | 96.55
CCCS(=O)(=O)c1nc(S(=O)(=O)c2ccc(Cl)cc2)c(N2CCCCC2)s1 [TCMDC-124768] | -49.43
Oc1ccccc1N1CCN(c2ccc(-c3nc4ccccc4[nH]3)cn2)CC1 [TCMDC-124820] | -75.14
Cn1c2c(c3ccccc31)CN(CCC1(c3ccc(Cl)c(Cl)c3)CN(C(=O)Cc3ccccc3)CCO1)CC2 (stereo not drawn) [TCMDC-135563] | 32.52
CON=Cc1ccn(-c2ccc(O)c3c2C[C@H]2C[C@H]4[C@H](N(C)C)C(=O)C(C(N)=O)=C(O)[C@@]4(O)C(=O)C2=C3O)c1 [TCMDC-138646] | 4.088
Nc1cccc(CNCc2cccc(-c3csc(-c4nc5ccccc5[nH]4)c3)c2)c1 [TCMDC-132925] | -31.54
COc1ccc(-c2cccc(CNC3CCN(C)CC3)c2)cc1S(=O)(=O)NCc1ccccc1 [TCMDC-132375] | 75.59
CS(=O)(=O)c1ccc(-c2cnc(N)c(-c3cccc(O)c3)c2)cc1 [TCMDC-133347] | 65.54
Cc1cc(C(=O)Nc2ccc(-c3ccccc3)cc2)no1 [TCMDC-124865] | 48.28
COc1ccc(C2=[N+]([O-])c3ccccc3C2=O)cc1 [TCMDC-123940] | -13.17
COc1ccc2nccc(NCC3(O)CCC(NCc4ccc5c(n4)NC(=O)CS5)CC3)c2n1 (stereo not drawn) [TCMDC-134313] | 46.62
COc1ccc(CC(=O)NC(CCN2CCC3(CC2)CN(S(C)(=O)=O)c2ccccc23)c2ccc(Cl)c(Cl)c2)cc1OC (stereo not drawn) [TCMDC-141764] | 25.44
CN(C)CCNC(=O)N1CCCN(c2ncnc3cc(-c4ccc(Cl)cc4)sc23)CC1 [TCMDC-134387] | 97.42
COc1cccc(Cn2ccc3c4c(N)nc(N)nc4ccc32)c1 [TCMDC-137811] | 100

SMILES | % Inhibition [%]
O=C(Nc1ccc(Cl)c(Cl)c1)N1CCC(CNCc2cccc([N+](=O)[O-])c2)CC1 [TCMDC-141279] | 18.17
O=C(Nc1cccc(C(F)(F)F)c1)NC1CCN(c2ccnc3ccccc23)CC1 [TCMDC-133586] | -4.951
Cc1nc(N=C(N)N)nc2ccc(C(C)(C)C)cc12 [TCMDC-137936] | -23.7
COCC(=O)Nc1nc2ccccc2[nH]1 [TCMDC-125535] | -0.9845
CCNc1cc(C)nc(Nc2ccc(NC(=O)c3ccccc3)cc2)n1 [TCMDC-124988] | -14.46
Cc1cccc2nc(-c3ccc(-c4cccc(NC(=O)Nc5ccc(Cl)c(Cl)c5)c4)s3)[nH]c12 [TCMDC-133272] | -3.418
Cc1ccc2[nH]c(C3CCCNC3)c(-c3ccncc3)c2c1 (stereo not drawn) [TCMDC-134505] | 76.33
Nc1nc2c(c(=O)[nH]1)CN(S(=O)(=O)c1ccc(C(=O)N[C@@H](CCC(=O)O)C(=O)O)cc1)CC2 [TCMDC-137681] | -6.076
CC(C)(C)NCCN(Cc1ccc(-c2ccc(C(F)(F)F)cc2)cc1)C(=O)Cn1c(CCc2cccc(F)c2F)nc(=O)c2c1CCC2 [TCMDC-140979] | 113.3
Cc1ccc2c(c1)nc(N)n2C[C@H](O)c1ccccc1 [TCMDC-138693] | 42.68
NC(N)=NN=Cc1c2ccccc2c(Cl)c2ccc(Cl)cc12 [TCMDC-137911] | 98.76
Cc1csc(-c2ccc3[nH]cc(C4=CCN(C)CC4)c3c2)n1 [TCMDC-132040] | -6.013
O=C(Nc1ccc(Cn2nc(Cl)c(N3CCCNCC3)cc2=O)cc1)Nc1ccc(-c2ccccc2)cc1 [TCMDC-141696] | -10.1
CCOc1c(Br)cc(Br)cc1CNCCCCNc1nc2ccccc2[nH]1 [TCMDC-139968] | 0.6072
Cc1cc(N2CCCC2)nc(Nc2ccc(NC(=O)C(C)Oc3ccccc3)cc2)n1 (stereo not drawn) [TCMDC-124968] | 18.82
CCc1nonc1NC(=O)c1oc2c(C)c(C)ccc2c1C [TCMDC-123827] | 4.304
COc1ccc(C2C(C(=O)OC3CCCCC3)=C(C)NC3=C2C(=O)CCC3)cc1Br (stereo not drawn) [TCMDC-125070] | -15.5
COc1cccc(NC(=O)Nc2cc(C)nc3ccccc23)c1 [TCMDC-138950] | -4.503
N#Cc1ccc2c(c1)CN(C1CCC(NC(=O)c3cc(-c4ccc(Cl)cc4)cs3)CC1)CCC2 (stereo not drawn) [TCMDC-133504] | 5.468
N#Cc1cccc(C(=O)NC2CCN(c3ccnc(Nc4ccc(F)cc4)n3)C2)c1 (stereo not drawn) [TCMDC-133593] | 17.79
CN(C)Cc1cccc(-c2ccc(NC(=O)c3ccc4c(=O)n(C5CCCCC5)cnc4c3)cc2)c1 [TCMDC-132367] | -36.18
O=C(NC1CC1)c1ccc2cc(C(=O)N3Cc4ccccc4C(c4ccccc4)C3)ccc2c1 (stereo not drawn) [TCMDC-131863] | 5.684
COc1cc(CN2CCC(N3CCc4cc(NC(=O)c5cc(C)on5)ccc43)C2)ccc1F (stereo not drawn) [TCMDC-135084] | -32.41

SMILES | % Inhibition [%]
Cc1cccc2[nH]c(-c3ccc(-c4ccc(NC(=O)C(C)CN(C)C)cc4)cc3)nc12 (stereo not drawn) [TCMDC-137105] | -73.49
Cc1nn(C2CCS(=O)(=O)C2)c(C)c1C1Nc2ccccc2C(=O)N1Cc1ccc2c(c1)OCO2 (stereo not drawn) [TCMDC-125241] | 62.63
CCCC(C)c1cnc2nc(N)nc(N)c2c1C (stereo not drawn) [TCMDC-137924] | 4.639
CC(C(=O)OCCOCn1cnc2c(=O)[nH]c(N)nc21)N(C)C(=O)OC(C)(C)C (stereo not drawn) [TCMDC-137343] | 21.46
COc1cc(C2Nc3ccc4ccccc4c3C3=C2C(=O)CC(C)(C)C3)ccc1Oc1ccc([N+](=O)[O-])cc1C#N (stereo not drawn) [TCMDC-125717] | 30.01
CN1CC[C@@H](Oc2cc(C(=O)NCc3ccc(Cl)c(Cl)c3)ccc2C(F)(F)F)C1 [TCMDC-136228] | 28.38
COc1ccc(CNC2Cc3ccccc3C2)cc1-c1ccc(OC)c(S(=O)(=O)NCCN2CCCC2)c1 [TCMDC-132251] | 107.6
Cc1ccoc1C(=O)Nc1ccc(-c2cccc(-c3nc4c(C)cccc4[nH]3)c2)cc1 [TCMDC-136837] | -21.37
COc1ccc(-c2cnc3ccc(NC4CCC(O)CC4)nn23)cn1 (stereo not drawn) [TCMDC-136694] | 36.86
Cc1cc(C2CCN(CCCCNC(=O)c3ccc(NC(=O)c4ccc(Cl)cc4)cc3)CC2)c(C)cc1OCCN(C)C [TCMDC-138316] | 117.2
Cc1noc(C)c1-c1cccc(CNCc2cccc(-c3ccc(-c4nc5cccc(C)c5[nH]4)cc3)c2)c1.O=C(O)C(F)(F)F [TCMDC-133056] | -10.48
O=C(Nc1ccc(CC(=O)N2CCc3cc(Cl)c(N4CCN(C/C=C/c5ccccc5)CC4)cc32)cc1)Nc1cccc([N+](=O)[O-])c1 [TCMDC-139475] | 6.892
O=C(Cc1ccc[n+]([O-])c1)Nc1ccc(-c2cccc(-c3nc4cc(C(F)(F)F)ccc4[nH]3)c2)cc1 [TCMDC-136991] | -49.92
O=C(c1cc(C(=O)NCc2ccc(Cl)cc2)c(=O)n(Cc2ccc(Cl)cc2)c1)c1cc(Cl)ccc1O [TCMDC-124339] | -61.86
Cc1cc(C(=O)Nc2ccc(OCc3ccccc3)cc2)on1 [TCMDC-124596] | 15.42
CC(=O)Nc1ccc(CN(Cc2ccc(C)cc2)Cc2cccc(Oc3ccccc3)c2)cc1 [TCMDC-140147] | 4.246
CCNc1cc(C(=O)N[C@@H](Cc2ccc(F)c(F)c2)[C@H](O)CNC2CCCCC2)cc(N2CCCCS2(=O)=O)c1 [TCMDC-135060] | 26.39
CC(C)c1cccc(C(C)C)c1NC(=O)NNC(=O)c1ccc(CCN2CCC(c3nc(COCC(F)(F)F)c(-c4ccc(F)cc4)o3)CC2)cc1 [TCMDC-131908] | -22.37
O=C(Nc1cccc(-c2nn3ccccc3c2-c2ccnc(Nc3cccc(F)c3)n2)c1)C1CCCCC1 [TCMDC-135770] | -93.68
CC(C)CCCC(C)(C)NC[C@@H](O)[C@H](Cc1ccccc1)NC(=O)c1cc(NC(C)C)cc(N2CCCCS2(=O)=O)c1 [TCMDC-135206] | 89.31
COc1ccccc1CCNC(=O)c1cc(Br)cc(N2CCN(c3ccncc3)CC2)c1 [TCMDC-135148] | -33.58
O=C(Nc1cccc(-c2nn3ccccc3c2-c2ccnc(Nc3cccc(F)c3)n2)c1)c1c(F)ccc(F)c1F [TCMDC-135844] | -56.6
Cc1cccc(-n2c(=O)c3c4c(sc3n3c(SCCC(C)C)nnc23)CCCC4)c1 [TCMDC-125651] | 34.66
